Results taken from PubChem BioAssay (NCATS).
Several values for one entry are separate records, joined by “and”; a condition that tells them apart may be missing. Equal entries are not always repeated. Results filed as inconclusive are left out. A call without a number means that no potency is given here. Activity calls are given as the source filed them. Calls come from the whole dose curve; as a rule, active = well fitted cell-killing curve with a large enough effect; inconclusive = small, poorly fitted or top-dose-only effect; inactive = flat fitted curve, though single readings scatter.

Assay: Cellular viability qHTS for adrenocortical cancer (ACC) cell line NCI-H295R (AID 1963990); note: nearly all actives have a fitted effect of over 60% in size
Details: CellTiter-Glo ATP luminescence, 48 h; series mostly up to 46.1 µM
How it was run: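 Compound titrations (up to 46 uM final) are applied to NCI-H295R cultures for 48 h at 37C. Viable cell number is estimated by CellTiter-Glo signal, normalised to DMSO and doxorubicin controls.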
Potency is the fitted concentration of half-maximal effect.

Row | Structure (SMILES) | Potency | activity change, negative = viability loss
1 | Clc1cccc(C(c2ccc3nc[nH]c3c2)n2ccnc2)c1 (stereo not given) | inactive | 
2 | Cc1[nH]cnc1-c1ccc(Cl)cc1 | inactive | 
3 | NS(=O)(=O)c1ccc(Cc2c(-c3cccc(-c4ccccc4)c3)nn(-c3nc(C(=O)O)cs3)c2CC2CC2)cc1 | 28.2 µM (active) | 
4 | COc1c2occc2c(OC)c2c(=O)cc(C)oc12 | inactive | 
5 | C[n+]1c2cc(N)ccc2cc2ccc(N)cc21 (tested in a mixture with another compound) | 1.3 µM (active) | 
6 | C[C@]12CCC(=O)C=C1C=C[C@@H]1[C@@H]2CC[C@@]2(C)[C@H]1CC[C@@]21CCC(=O)O1 | inactive | 
7 | CC(CNC1CCCCC1)OC(=O)c1ccccc1 (stereo not given) | inactive | 
8 | C[n+]1cc2c3c(ccc2c2ccc4cc5c(cc4c21)OCO5)OCO3 | 1.42 µM (active) | 
9 | CNC(=O)[C@H]1O[C@@H](n2cnc3c(NCc4cccc(I)c4)nc(Cl)nc32)[C@H](O)[C@@H]1O | inactive | 
10 | CC1CCc2c(N3CCC(O)CC3)c(F)cc3c(=O)c(C(=O)O)cn1c23 (stereo not given) | inactive | 
11 | C#C[C@]1(O)CC[C@H]2[C@@H]3CCC4=CC(=O)CC[C@@H]4[C@H]3CC[C@@]21CC | inactive | 
12 | CN1CC[C@@H](NC(=O)Nc2ccc(C#N)cc2)C[C@@H]1c1nc2ccccc2[nH]1 | inactive | 
13 | Nc1ncccc1-c1nc2ccc(-c3ccccc3)nc2n1-c1ccc(C2(N)CCC2)cc1 | 3.98 µM (active) | 
14 | COc1ccc2nc(SCc3ncc(C)c(OC)c3C)[nH]c2c1 | inactive | 
15 | CC(C)(C)NCC(O)COc1ccccc1OCC1CCCO1 (stereo not given) | inactive | 
16 | Nc1cc(-c2ccncc2)c[nH]c1=O | inactive | 
17 | CC(C)n1ncnc1-c1cn2c(n1)-c1ccc(O[C@@H](C)C(N)=O)cc1OCC2 | 0.631 µM (active) | 
18 | O=c1[nH]cnc2nc[nH]c12 | inactive | 
19 | Cc1c(-c2c(-c3ccc(F)o3)sc3ncnc(O[C@@H](Cc4ccccc4OCc4ccnn4CC(F)(F)F)C(=O)O)c23)ccc(OCCN2CCN(C)CC2)c1Cl | 1.58 µM (active) | 
20 | CC1=C(/C=C/C(C)=C/C=C/C(C)=C/C(=O)Nc2ccc(O)cc2)C(C)(C)CCC1 | 4.61 µM (active) | 

Row | Structure (SMILES) | Potency | activity change, negative = viability loss
21 | CCC(C(=O)OCCN(CC)CC)c1ccccc1 (stereo not given) | inactive | 
22 | COc1cc(N)c(Cl)cc1C(=O)NC1CCN(CCCOc2ccc(F)cc2)CC1OC (stereo not given) | inactive | 
23 | CC(C)C(C)(C)C(C)(C)C(C)(C)S | inactive | 
24 | CCN1CCN(Cc2ccc(NC(=O)c3ccc(C)c(/C=C/c4cnc5[nH]ccc5c4OC)c3)cc2C(F)(F)F)CC1 | 6.31 µM (active) | 
25 | CC/C(=C(\c1ccccc1)c1ccc(OCCN(C)C)cc1)c1ccccc1 | 11.2 µM (active) and 16.4 µM (active) | 
26 | CC(C)c1c(C(=O)Nc2ccccc2)c(-c2ccccc2)c(-c2ccc(F)cc2)n1CC[C@@H](O)C[C@@H](O)CC(=O)O | inactive | 
27 | Cc1ccc(-c2nn(C(C)(C)CNC(=O)c3ccncc3)c3ncnc(N)c23)cc1 | 8.91 µM (active) | 
28 | CNC(=O)CCc1cc(-c2ccc(-c3ccc(C(F)(F)F)cc3)cc2)n(-c2ccc(N3CCNCC3)cc2)n1 | 7.08 µM (active) | 
29 | CC(=O)[C@H]1CC[C@H]2[C@@H]3C[C@H](C)C4=CC(=O)CC[C@]4(C)[C@H]3[C@@H](O)C[C@]12C | inactive | 
30 | Oc1ccc(Cl)cc1Sc1cc(Cl)ccc1O | 4.11 µM (active) | 
31 | Cc1c[nH]c2nc(Nc3ccc(N4CCN(C)CC4)c(F)c3)nc(-c3cccc(CC#N)c3)c12 | 2.51 µM (active) | 
32 | CS(=O)(=O)c1ccc(-c2nnc(/C=C/c3nnc(-c4ccc(C#N)cc4)o3)n2-c2ccccc2Cl)nc1 | inactive | 
33 | c1cnc(N2CCN(Cc3ccc4c(c3)OCO4)CC2)nc1 | inactive | 
34 | C/C(=C(\CCOP(=O)(O)O)SC(=O)c1ccccc1)N(C=O)Cc1cnc(C)nc1N |  | 7.45% [at 3.81 µM] (inactive)
35 | CC(C)[C@H](CO)Nc1nc(Nc2ccc(C(=O)O)c(Cl)c2)c2ncn(C(C)C)c2n1 | inactive | 
36 | C=CCSCC1Nc2cc(Cl)c(S(N)(=O)=O)cc2S(=O)(=O)N1 (stereo not given) | inactive | 
37 | CNCCn1c(=O)c2cc(OC)c(OC)cc2c2cnc3cc4c(cc3c21)OCO4 | 0.596 µM (active) | 
38 | O[C@@H](c1cc(C(F)(F)F)nc2c(C(F)(F)F)cccc12)[C@H]1CCCCN1 | 5.17 µM (active) | 
39 | CCCC(=O)Nc1ccc(O)c(C(C)=O)c1 | inactive | 
40 | COc1cc(Cc2cnc(N)nc2N)cc(OC)c1OC | inactive | 
